Experimental data from article PMC7862700, “An all-to-all approach to the identification of sequence-specific readers for epigenetic DNA modifications on cytosine”.

Tests used:
Assay in all cases: DAPPL (digital affinity profiling via proximity ligation, sequencing); 10 mM Tris-HCl pH 7.5, 50 mM NaCl, 1 mM DTT, 4% glycerol, room temperature, 30 min; GST-TFs on glutathione beads, 16-mer random dsDNA library, 0.1% formaldehyde crosslink after washing; high values mean tight binding
FEV = molecular target: T1, FEV (Homo sapiens, UniProt Q99581 1-238); conditions: protein: recombinant; tags: N-terminal GST; dsDNA, one strand shown
T1 sequence: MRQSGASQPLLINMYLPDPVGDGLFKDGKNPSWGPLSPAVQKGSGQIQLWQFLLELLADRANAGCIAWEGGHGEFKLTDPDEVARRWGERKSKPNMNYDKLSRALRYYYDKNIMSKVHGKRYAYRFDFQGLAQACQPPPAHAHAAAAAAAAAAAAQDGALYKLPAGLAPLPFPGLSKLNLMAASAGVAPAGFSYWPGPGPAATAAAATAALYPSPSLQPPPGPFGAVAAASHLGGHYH
Procedure, shortened: (§1)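 Yeast served to express human transcription factors as GST fusions, which were then captured on glutathione beads and labelled with DNA barcodes. Pooled with a tag-only sample, they were incubated with 200 nmole of a 16-mer random double-stranded DNA library for 30 min at room temperature in Tris/NaCl/DTT/glycerol buffer, washed, crosslinked with 0.1% formaldehyde, ligated by proximity, amplified by PCR and sequenced. Dividing each hexamer's read frequency for a factor by its frequency for the tag-only sample gives the binding signal.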

ETV5 = ETV5 (Homo sapiens, UniProt P41161 1-510); conditions: protein: recombinant; tags: N-terminal GST; dsDNA, one strand shown
Procedure, shortened: as §1

HSF1 = HSF1 (Homo sapiens, UniProt Q00613 1-529); conditions: protein: recombinant; tags: N-terminal GST; chain copies: 3; dsDNA, one strand shown
Procedure, shortened: as §1

SPIC = molecular target: T2, SPIC (Homo sapiens, UniProt Q8N5J4 1-248); conditions: protein: recombinant; tags: N-terminal GST; dsDNA, one strand shown
T2 sequence: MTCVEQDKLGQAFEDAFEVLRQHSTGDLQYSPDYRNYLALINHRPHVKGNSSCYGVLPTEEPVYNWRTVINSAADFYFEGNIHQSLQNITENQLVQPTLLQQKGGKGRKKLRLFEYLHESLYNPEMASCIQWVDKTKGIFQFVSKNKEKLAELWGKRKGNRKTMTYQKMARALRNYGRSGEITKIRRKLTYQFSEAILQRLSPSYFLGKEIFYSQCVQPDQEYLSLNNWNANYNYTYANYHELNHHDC
Procedure, shortened: as §1

ELF4 = ELF4 (Homo sapiens, UniProt Q99607 1-663); conditions: protein: recombinant; tags: N-terminal GST; dsDNA, one strand shown
Procedure, shortened: as §1

ELK4 = molecular target: T3, ELK4 (Homo sapiens, UniProt P28324-2 1-405); conditions: protein: recombinant; tags: N-terminal GST; dsDNA, one strand shown
T3 sequence: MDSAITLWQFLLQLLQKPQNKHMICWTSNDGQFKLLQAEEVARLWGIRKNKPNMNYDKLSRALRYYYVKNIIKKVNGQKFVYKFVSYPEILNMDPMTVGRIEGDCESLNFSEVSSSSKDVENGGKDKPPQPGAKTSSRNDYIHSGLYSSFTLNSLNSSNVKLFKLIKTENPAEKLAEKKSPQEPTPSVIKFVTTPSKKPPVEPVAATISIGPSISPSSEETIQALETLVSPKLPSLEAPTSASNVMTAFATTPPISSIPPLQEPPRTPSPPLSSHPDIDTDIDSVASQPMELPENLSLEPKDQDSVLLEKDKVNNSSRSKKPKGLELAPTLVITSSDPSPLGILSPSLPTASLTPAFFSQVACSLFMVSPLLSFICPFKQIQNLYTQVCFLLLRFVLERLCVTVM
Procedure, shortened: as §1

ETV2 = molecular target: T4, ETV2 (Homo sapiens, UniProt O00321 1-342); conditions: protein: recombinant; tags: N-terminal GST; dsDNA, one strand shown
T4 sequence: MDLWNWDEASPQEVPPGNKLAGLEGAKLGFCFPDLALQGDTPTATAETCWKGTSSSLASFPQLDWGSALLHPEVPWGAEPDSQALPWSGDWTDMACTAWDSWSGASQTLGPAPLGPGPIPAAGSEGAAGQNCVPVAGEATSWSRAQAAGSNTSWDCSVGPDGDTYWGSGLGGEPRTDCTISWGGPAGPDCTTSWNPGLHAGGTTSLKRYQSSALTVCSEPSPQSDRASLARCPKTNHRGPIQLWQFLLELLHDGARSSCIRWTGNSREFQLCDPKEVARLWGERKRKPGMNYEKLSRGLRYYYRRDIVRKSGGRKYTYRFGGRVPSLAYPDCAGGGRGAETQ
Procedure, shortened: as §1

ELF3 = molecular target: T5, ELF3 (Homo sapiens, UniProt P78545 1-371); conditions: protein: recombinant; tags: N-terminal GST; dsDNA, one strand shown
T5 sequence: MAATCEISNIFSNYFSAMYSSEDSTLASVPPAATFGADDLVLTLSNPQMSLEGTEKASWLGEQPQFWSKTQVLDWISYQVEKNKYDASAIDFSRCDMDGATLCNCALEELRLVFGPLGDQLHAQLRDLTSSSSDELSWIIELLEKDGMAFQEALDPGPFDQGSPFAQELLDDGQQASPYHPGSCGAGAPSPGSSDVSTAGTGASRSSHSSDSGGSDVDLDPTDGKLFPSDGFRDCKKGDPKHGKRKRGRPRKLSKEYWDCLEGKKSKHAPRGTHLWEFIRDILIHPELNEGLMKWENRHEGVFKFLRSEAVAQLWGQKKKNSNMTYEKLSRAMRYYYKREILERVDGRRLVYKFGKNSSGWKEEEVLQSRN
Procedure, shortened: as §1

ETV1 = ETV1 (Homo sapiens, UniProt P50549 1-477); conditions: protein: recombinant; tags: N-terminal GST; dsDNA, one strand shown
Procedure, shortened: as §1

ERF = molecular target: T6, ERF (Homo sapiens, UniProt P50548 1-548); conditions: protein: recombinant; tags: N-terminal GST; dsDNA, one strand shown
T6 sequence: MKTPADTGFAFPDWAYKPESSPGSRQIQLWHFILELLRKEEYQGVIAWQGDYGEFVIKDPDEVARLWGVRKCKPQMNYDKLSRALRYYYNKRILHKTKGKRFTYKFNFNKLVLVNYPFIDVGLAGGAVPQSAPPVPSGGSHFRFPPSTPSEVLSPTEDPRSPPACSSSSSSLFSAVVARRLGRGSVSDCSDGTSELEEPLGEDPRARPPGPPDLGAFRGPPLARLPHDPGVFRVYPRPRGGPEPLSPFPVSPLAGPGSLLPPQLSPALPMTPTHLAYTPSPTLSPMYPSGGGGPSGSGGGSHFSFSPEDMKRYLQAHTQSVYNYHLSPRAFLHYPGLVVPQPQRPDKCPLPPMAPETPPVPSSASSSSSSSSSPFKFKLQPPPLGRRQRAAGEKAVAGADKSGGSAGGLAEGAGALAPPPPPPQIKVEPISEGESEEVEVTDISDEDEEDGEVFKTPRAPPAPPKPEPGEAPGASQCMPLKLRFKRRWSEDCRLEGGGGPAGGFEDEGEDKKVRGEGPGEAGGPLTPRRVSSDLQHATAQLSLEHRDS
Procedure, shortened: as §1

ETV3L = molecular target: T7, ETV3L (Homo sapiens, UniProt Q6ZN32 1-361); conditions: protein: recombinant; tags: N-terminal GST; dsDNA, one strand shown
T7 sequence: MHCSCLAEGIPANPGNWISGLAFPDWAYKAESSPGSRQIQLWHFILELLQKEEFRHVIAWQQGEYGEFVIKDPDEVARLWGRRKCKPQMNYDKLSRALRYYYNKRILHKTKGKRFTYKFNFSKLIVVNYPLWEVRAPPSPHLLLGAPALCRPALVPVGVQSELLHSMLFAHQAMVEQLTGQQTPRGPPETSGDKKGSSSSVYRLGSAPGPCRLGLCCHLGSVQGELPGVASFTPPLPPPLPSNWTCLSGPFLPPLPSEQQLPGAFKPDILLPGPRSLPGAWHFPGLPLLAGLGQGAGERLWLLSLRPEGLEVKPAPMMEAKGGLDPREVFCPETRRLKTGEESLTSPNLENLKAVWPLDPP
Procedure, shortened: as §1

ETS2 = molecular target: T8, ETS2 (Homo sapiens, UniProt P15036 1-469); conditions: protein: recombinant; tags: N-terminal GST; dsDNA, one strand shown
T8 sequence: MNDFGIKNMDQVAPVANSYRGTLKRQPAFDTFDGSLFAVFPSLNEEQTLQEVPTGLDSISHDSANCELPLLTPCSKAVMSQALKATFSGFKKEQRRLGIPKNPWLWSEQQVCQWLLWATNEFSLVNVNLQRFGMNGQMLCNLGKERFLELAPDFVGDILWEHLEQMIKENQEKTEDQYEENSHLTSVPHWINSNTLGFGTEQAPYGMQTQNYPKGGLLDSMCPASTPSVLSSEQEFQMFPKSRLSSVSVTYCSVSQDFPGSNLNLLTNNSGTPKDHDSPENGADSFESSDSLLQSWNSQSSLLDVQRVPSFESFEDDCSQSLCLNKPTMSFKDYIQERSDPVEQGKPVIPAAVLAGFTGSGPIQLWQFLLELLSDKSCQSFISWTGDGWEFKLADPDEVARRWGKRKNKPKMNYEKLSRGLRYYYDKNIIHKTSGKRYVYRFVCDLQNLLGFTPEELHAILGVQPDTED
Procedure, shortened: as §1

SPDEF = molecular target: T9, SPDEF (Homo sapiens, UniProt O95238 1-335); conditions: protein: recombinant; tags: N-terminal GST; dsDNA, one strand shown
T9 sequence: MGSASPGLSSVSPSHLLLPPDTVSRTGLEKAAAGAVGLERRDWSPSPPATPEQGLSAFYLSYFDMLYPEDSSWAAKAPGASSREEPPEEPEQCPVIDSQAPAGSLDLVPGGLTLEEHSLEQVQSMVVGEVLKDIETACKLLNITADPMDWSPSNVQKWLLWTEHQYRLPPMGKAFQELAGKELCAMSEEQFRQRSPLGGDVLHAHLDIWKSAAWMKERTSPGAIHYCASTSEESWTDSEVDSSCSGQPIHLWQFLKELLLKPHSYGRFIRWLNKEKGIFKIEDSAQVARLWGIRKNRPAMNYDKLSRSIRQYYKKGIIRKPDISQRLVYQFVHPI
Procedure, shortened: as §1

ETV7 = molecular target: T10, ETV7 (Homo sapiens, UniProt Q9Y603 1-341); conditions: protein: recombinant; tags: N-terminal GST; dsDNA, one strand shown
T10 sequence: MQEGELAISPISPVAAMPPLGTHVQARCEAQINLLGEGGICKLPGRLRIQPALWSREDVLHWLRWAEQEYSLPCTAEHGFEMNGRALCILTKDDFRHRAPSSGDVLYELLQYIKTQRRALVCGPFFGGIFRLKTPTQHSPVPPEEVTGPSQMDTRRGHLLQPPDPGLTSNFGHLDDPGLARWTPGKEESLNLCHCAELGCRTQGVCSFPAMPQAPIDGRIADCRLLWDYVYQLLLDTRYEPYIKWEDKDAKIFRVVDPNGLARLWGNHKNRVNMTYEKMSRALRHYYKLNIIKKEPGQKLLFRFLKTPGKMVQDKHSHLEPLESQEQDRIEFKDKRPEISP
Procedure, shortened: as §1

ELF5 = molecular target: T11, ELF5 (Homo sapiens, UniProt Q9UKW6-2 1-255); conditions: protein: recombinant; tags: N-terminal GST; dsDNA, one strand shown
T11 sequence: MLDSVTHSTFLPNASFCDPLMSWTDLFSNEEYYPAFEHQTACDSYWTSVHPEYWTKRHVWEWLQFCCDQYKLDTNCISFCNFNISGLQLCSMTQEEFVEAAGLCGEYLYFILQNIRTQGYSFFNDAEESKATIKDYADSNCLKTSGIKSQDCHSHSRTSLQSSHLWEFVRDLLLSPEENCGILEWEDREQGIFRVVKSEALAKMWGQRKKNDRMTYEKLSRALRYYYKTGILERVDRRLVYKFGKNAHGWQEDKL
Procedure, shortened: as §1

ETV3 = molecular target: T12, ETV3 (Homo sapiens, UniProt P41162-2 1-143); conditions: protein: recombinant; tags: N-terminal GST; dsDNA, one strand shown
T12 sequence: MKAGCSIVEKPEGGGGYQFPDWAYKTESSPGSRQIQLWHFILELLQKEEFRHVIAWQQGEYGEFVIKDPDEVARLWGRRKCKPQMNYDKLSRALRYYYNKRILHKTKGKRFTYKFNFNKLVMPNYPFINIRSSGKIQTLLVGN
Procedure, shortened: as §1

ETV6 = ETV6 (Homo sapiens, UniProt P41212 1-452); conditions: protein: recombinant; tags: N-terminal GST; dsDNA, one strand shown
Procedure, shortened: as §1

Sequence of HSF1 (Q00613 whole entry): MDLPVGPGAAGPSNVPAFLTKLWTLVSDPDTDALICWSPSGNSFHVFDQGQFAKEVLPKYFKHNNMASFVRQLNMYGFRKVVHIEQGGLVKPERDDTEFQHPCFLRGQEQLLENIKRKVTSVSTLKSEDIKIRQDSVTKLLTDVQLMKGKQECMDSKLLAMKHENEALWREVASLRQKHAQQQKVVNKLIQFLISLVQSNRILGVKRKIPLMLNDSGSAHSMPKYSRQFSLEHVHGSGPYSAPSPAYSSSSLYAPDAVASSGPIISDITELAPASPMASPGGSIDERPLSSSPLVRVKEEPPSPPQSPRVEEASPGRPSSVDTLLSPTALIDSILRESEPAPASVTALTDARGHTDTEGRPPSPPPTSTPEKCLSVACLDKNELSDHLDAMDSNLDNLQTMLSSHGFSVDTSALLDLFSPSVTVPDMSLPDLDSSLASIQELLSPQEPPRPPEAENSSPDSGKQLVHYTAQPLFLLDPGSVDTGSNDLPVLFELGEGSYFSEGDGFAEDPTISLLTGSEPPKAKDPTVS
Sequence of ETV1 (P50549 whole entry): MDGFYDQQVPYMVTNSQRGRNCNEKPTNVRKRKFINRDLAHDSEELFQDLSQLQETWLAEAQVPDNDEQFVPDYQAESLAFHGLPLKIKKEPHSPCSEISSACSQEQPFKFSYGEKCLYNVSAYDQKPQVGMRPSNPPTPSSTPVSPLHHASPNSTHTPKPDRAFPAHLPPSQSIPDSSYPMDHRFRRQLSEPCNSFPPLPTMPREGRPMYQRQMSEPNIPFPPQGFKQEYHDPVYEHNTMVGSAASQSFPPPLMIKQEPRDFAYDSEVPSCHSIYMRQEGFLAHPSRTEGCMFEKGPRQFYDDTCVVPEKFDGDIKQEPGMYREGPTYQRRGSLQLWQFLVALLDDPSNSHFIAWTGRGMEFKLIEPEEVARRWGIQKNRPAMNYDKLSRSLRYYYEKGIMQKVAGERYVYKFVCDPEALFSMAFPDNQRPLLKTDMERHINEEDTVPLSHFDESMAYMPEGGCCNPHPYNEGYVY
Sequence of ETV6 (P41212 whole entry): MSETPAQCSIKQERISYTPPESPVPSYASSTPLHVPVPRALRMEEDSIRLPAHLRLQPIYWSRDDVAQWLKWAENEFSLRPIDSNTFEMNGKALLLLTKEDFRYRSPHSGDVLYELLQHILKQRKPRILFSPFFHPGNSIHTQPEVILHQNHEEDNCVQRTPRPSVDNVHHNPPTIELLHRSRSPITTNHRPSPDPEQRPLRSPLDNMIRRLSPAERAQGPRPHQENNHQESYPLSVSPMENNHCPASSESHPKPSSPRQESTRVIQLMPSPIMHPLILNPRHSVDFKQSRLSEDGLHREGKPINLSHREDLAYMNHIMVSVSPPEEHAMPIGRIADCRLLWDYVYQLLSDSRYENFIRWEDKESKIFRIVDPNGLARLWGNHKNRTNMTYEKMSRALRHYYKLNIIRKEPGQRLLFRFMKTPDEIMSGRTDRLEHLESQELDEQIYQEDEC
Sequence of ETV5 (P41161 whole entry): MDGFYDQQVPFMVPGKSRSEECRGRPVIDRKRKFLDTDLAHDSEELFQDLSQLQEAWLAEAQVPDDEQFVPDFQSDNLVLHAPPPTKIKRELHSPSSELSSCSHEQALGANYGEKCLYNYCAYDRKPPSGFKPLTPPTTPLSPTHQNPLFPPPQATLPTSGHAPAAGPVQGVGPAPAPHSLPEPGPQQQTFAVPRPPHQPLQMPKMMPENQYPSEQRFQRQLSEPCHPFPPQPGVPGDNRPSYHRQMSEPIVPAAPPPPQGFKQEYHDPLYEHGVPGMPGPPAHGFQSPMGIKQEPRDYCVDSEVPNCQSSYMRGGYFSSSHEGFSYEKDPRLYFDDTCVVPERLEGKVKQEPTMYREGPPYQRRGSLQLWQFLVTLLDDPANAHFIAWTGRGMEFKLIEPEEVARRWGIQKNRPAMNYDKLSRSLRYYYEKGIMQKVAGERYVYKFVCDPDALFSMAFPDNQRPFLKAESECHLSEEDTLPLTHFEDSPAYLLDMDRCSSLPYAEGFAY
Sequence of ELF4 (Q99607 whole entry): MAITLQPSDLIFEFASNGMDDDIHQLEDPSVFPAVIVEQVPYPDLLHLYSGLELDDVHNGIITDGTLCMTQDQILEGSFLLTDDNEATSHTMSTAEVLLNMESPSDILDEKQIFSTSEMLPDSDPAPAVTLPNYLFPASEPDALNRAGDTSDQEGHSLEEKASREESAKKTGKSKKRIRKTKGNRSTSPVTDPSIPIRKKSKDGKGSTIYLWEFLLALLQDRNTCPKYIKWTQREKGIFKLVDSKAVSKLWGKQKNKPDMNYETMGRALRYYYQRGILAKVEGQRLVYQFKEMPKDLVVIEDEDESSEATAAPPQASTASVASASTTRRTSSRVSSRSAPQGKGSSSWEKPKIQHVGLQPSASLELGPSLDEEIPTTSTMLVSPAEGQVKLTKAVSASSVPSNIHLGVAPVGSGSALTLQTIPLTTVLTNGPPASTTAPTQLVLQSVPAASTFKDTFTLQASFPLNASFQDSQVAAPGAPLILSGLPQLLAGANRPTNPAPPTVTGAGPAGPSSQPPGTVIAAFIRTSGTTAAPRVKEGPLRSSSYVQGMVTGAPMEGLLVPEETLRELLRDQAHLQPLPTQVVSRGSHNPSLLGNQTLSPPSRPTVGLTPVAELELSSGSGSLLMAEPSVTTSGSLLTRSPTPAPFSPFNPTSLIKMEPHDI

Row | Sequence | binding signal (FEV) | binding signal (ETV5) | binding signal (HSF1) | binding signal (SPIC) | binding signal (ELF4) | binding signal (ELK4) | binding signal (ETV2) | binding signal (ELF3) | binding signal (ETV1) | binding signal (ERF) | binding signal (ETV3L) | binding signal (ETS2) | binding signal (SPDEF) | binding signal (ETV7) | binding signal (ELF5) | binding signal (ETV3) | binding signal (ETV6)
1 | AGTTTC | 1.23 fold enrichment (6-mer frequency, TF over GST control) | 1.33 fold enrichment (6-mer frequency, TF over GST control) | 1.38 fold enrichment (6-mer frequency, TF over GST control) | 1.16 fold enrichment (6-mer frequency, TF over GST control) | 1.2 fold enrichment (6-mer frequency, TF over GST control) | 1.13 fold enrichment (6-mer frequency, TF over GST control) | 1.21 fold enrichment (6-mer frequency, TF over GST control) | 1.14 fold enrichment (6-mer frequency, TF over GST control) | 1.29 fold enrichment (6-mer frequency, TF over GST control) | 1.22 fold enrichment (6-mer frequency, TF over GST control) | 1.33 fold enrichment (6-mer frequency, TF over GST control) | 1.3 fold enrichment (6-mer frequency, TF over GST control) | 1.19 fold enrichment (6-mer frequency, TF over GST control) | 1.29 fold enrichment (6-mer frequency, TF over GST control) | 1.65 fold enrichment (6-mer frequency, TF over GST control) | 1.36 fold enrichment (6-mer frequency, TF over GST control) | 1.29 fold enrichment (6-mer frequency, TF over GST control)
2 | TGTTCA | 1.19 fold enrichment (6-mer frequency, TF over GST control) | 1.18 fold enrichment (6-mer frequency, TF over GST control) | 1.09 fold enrichment (6-mer frequency, TF over GST control) | 1.17 fold enrichment (6-mer frequency, TF over GST control) | 1.21 fold enrichment (6-mer frequency, TF over GST control) | 1.28 fold enrichment (6-mer frequency, TF over GST control) | 1.07 fold enrichment (6-mer frequency, TF over GST control) | 1.22 fold enrichment (6-mer frequency, TF over GST control) | 1.21 fold enrichment (6-mer frequency, TF over GST control) | 1.32 fold enrichment (6-mer frequency, TF over GST control) | 1.23 fold enrichment (6-mer frequency, TF over GST control) | 1.2 fold enrichment (6-mer frequency, TF over GST control) | 1.3 fold enrichment (6-mer frequency, TF over GST control) | 1.25 fold enrichment (6-mer frequency, TF over GST control) | 1.2 fold enrichment (6-mer frequency, TF over GST control) | 1.25 fold enrichment (6-mer frequency, TF over GST control) | 1.14 fold enrichment (6-mer frequency, TF over GST control)
